Screens deposited in PubChem BioAssay by National Center for Advancing Translational Sciences (NCATS).
HT1080-NT tox: kills 2HG-producing HT-1080-NT fibrosarcoma cells | HT-1080-NT fibrosarcoma viability, CellTiter-Glo ATP luminescence, 48 h | Potency, µM (titrated, usually from 46.1 µM), without a hit: at the highest dose activity, negative = less viability, usual class: cytotoxic | 1.6% of 360,000 active | AID 686970;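 also: NT is the 2HG producing partner of a matched IDH1 knockdown line; 0% = DMSO-treated cells and -100% = media-only wells without cells; nearly all actives have a fitted effect of over 55% in size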
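Luminescent CellTiter-Glo readout after 48 hours of compound exposure at 37 degrees C defined viability of HT-1080-NT cells. Activity was normalized to DMSO wells and cell-free media wells; concentration-response curves were fitted and assigned curve classes.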
TGFb inhibitor: inhibitors of TGF-b signaling. Potency, µM (highest dose often 46.1 µM), for inactives: at the highest dose activity, negative = inhibition, usual class: inhibitors. AID 588855. HepG2 CAGA-GFP TGF-b/SMAD3 reporter, GFP fluorescence, 18 h; TGF-beta stimulated, 500 pg/mL final. 1.2% of 410,000 active; also: % is scaled to controls: 0 for no effect and ±100 for the full control effect; nearly all actives have a fitted effect of over 65% in size
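Inhibition was scored as loss of TGF-beta-induced (500 pg/mL final, 18 hours, 37 degrees C) GFP in HEPG2 cells carrying a CAGA-GFP reporter, in DMEM with 1% FBS. Well GFP was summed per cell; Activity was normalised to unstimulated and stimulated DMSO wells, then concentration-response fitting.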
TDP1 cell noCPT: qHTS for Inhibitors of human tyrosyl-DNA phosphodiesterase 1 (TDP1): qHTS in cells in absence of CPT. DT40 Tdp1-/- hTDP1 cells, no CPT, ATP luminescence, 48 h. Potency, µM (highest dose often 46.2 µM), for inactives: at the highest dose activity change, negative = growth inhibition, most hits filed as inhibitors. 15% of 420,000 active; also: % is scaled to controls: 0 for no effect and ±100 for the full control effect; nearly all actives have a fitted effect of over 55% in size
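Readout: luminescence from CellTiter-Glo after 30 min in the dark at RT. Cells: DT40 Tdp1-/- with stable hTDP1, 400/well. Exposure: compounds alone, ≥48 hr, 37 °C.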
TDP1 cell CPT: growth inhibition of DT40 Tdp1-/-;hTDP1 cells with camptothecin (screen for TDP1 inhibitors). chicken DT40 Tdp1-/-;hTDP1 cells + 20 nM CPT, ATP luminescence, 48 h. Potency, µM (titrated, usually from 46.2 µM), without a hit: top-dose activity change, negative = growth inhibition, most hits filed as inhibitors. 12% of 420,000 active. AID 686979; also: % is scaled to controls: 0 for no effect and ±100 for the full control effect; nearly all actives have a fitted effect of over 55% in size
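Chicken DT40 Tdp1-/- cells complemented with human TDP1, 400 cells/well, exposed to compounds plus 20 nM camptothecin for at least 48 h at 37 C; viability read as ATP content by CellTiter-Glo luminescence.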
HepG2 viability: HepG2 cytotoxicity, counter-screen for TGF-b inhibitors; HepG2 CAGA-GFP viability, ATP luminescence, 18 h; Potency, µM (top dose mostly 46.1 µM), for the others: top-dose activity change, negative = cytotoxicity, most hits filed as cytotoxic; 0.76% of 410,000 active
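HepG2 CAGA-GFP cells (1000/well, DMEM with 1% FBS) received compound, then TGF-beta at 500 pg/mL final, and were incubated 18 hours at 37 degrees C. Viability was read by CellTiter-Glo luminescence. Media-only wells were set as complete cell-killing and DMSO as no toxicity.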
HT1080 IDH1KD tx: HT-1080 IDH1 knockdown cell toxicity (counter line). HT-1080 IDH1 knockdown viability, ATP luminescence, 48 h. Potency, µM (highest dose often 46.1 µM), without a hit: at the top dose activity, negative = toxicity, most hits filed as cytotoxic. 2% of 360,000 active;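 also: 0% = DMSO wells and -100% = cell-free medium wells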
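Luminescent ATP read-out (CellTiter-Glo, 10 min at room temperature) after 48 h compound exposure at 37 °C gave viability of IDH1-knockdown HT-1080 cells. Activity was normalised to DMSO and cell-free wells, then fitted as concentration-response curves.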
* marks the source's active call; other numbers are inactive results; ? = inconclusive; / = no result given. Rows were chosen to be rich in hits. Some 17% of all compounds tested hit in one or more screens of this group. Calls follow the shape of the dose curve; as a rule, active = well fitted curve in the direction sought with a large enough effect; inconclusive = small, poorly fitted or top-dose-only effect, or another doubt; inactive = no such curve, though single readings can be large; an effect the other way counts as inactive or inconclusive. Potency is read from the fitted curve at half-maximal effect.

SMILES | HT1080-NT tox | TGFb inhibitor | TDP1 cell noCPT | TDP1 cell CPT | HepG2 viability | HT1080 IDH1KD tx
COc1cccc(CNCCSc2nnnn2C)c1OCc1ccccc1F | / | ? | ? | ? | -27.9% | /
COc1ccc(C(CC(=O)Nc2ccc(C)cn2)N2Cc3ccccc3C2=O)cc1 (stereo unspecified) | 0.0% | 15.4% | ? | 8.7% | -3.9% | -12.4%
CCc1cccc(NC(=O)C2CCCN2S(=O)(=O)c2ccccc2C(F)(F)F)c1 (stereo unspecified) | -2.1% | -22.8% | 20.6µM* | ? | -21.1% | -0.6%
Cc1ccc(C2=CSC3=NNC4(CCCCC4)NN23)cc1 | -6.5% | -22.5% | 23.1µM* | ? | -34.5% | -15.8%
CCCCC[n+]1ccn(C2=C([O-])c3ccccc3C(=O)/C2=N\S(=O)(=O)c2ccccc2)c1 | ? | ? | 18.4µM* | 14.6µM* | 6.31µM* | 18.4µM*
COc1ccccc1N1CCN(C(CNC(=O)C(=O)NCc2ccc(F)cc2)c2cccnc2)CC1 (stereo unspecified) | / | ? | 5.8µM* | 8.2µM* | -15.9% | /
Cc1cccc(Cn2c(CN3CCC(C(=O)NCCc4ccccc4)CC3)cc3ccccc32)c1 | / | -5.2% | 18.4µM* | ? | -30.5% | /
CCCOc1ccc(CC(=O)N/N=C\c2ccc(F)cc2)cc1 | -6.8% | 0.0% | ? | -23.0% | -9.3% | -7.9%
COCOc1cccc(CN2CCC(C)(Oc3cccc(C#N)c3)C2)c1 (stereo unspecified) | -11.1% | 6.1% | -34.3% | ? | -1.4% | -14.3%
Cc1noc(C)c1C(=O)N1CCC[C@@]2(CCN(c3cccc(-c4ccccc4)c3)C2)C1 | / | / | 18.4µM* | 16.4µM* | / | /
CCOC(=O)c1cccc(NC(=O)CC(c2ccc(F)cc2)N2Cc3ccccc3C2=O)c1 (stereo unspecified) | / | -4.0% | 25.9µM* | ? | -15.0% | /
CC(=O)c1ccc(OCCOc2ccc(C#N)cc2)cc1 | 10.4% | -4.4% | ? | ? | -23.8% | 12.2%
CC(=O)Nc1ccc(NC(=O)C(=O)NCC(c2ccco2)N2CCc3ccccc3C2)cc1 (stereo unspecified) | ? | ? | 20.6µM* | 16.4µM* | -49.2% | ?
COC(=O)[C@@H](Cc1ccccc1)NC(=O)Cn1cnc2c(SC)nc(N)nc21 | 12.7% | -2.3% | -11.5% | -5.0% | 5.7% | 8.6%
C[C@H]1CN([C@@H](C)CO)S(=O)(=O)c2ccc(Br)cc2O[C@H]1CN(C)C(=O)Cc1ccccc1 | 1.0% | 8.3% | ? | ? | 1.2% | 7.7%
CN(C[C@H](CC1CCCCC1)N(C[C@H](Cc1ccccc1)N(CCc1ccccc1)N=O)N=O)N=O | -0.1% | -0.8% | 16.4µM* | 18.4µM* | -9.9% | -9.1%
O=C(CNC(=O)c1ccc(Br)cc1)c1ccc(Br)cc1 | 11.8% | 0.4% | 12.2% | -3.6% | -12.4% | 18.7%
CCn1c(C(=O)NCc2ccc(OC(C)C)cc2)cc2oc3ccccc3c21 | / | / | -25.8% | -5.0% | -15.1% | /
CCC(Oc1ccc(C)c(C)c1)C(=O)N1CCCN(C)CC1 (stereo unspecified) | -10.8% | 0.6% | -1.5% | 0.0% | 1.6% | 2.0%
COc1cc(C(C(=O)NCc2ccccc2)N(C(=O)c2snc(C(N)=O)c2N)C2CCCC2)cc(OC)c1OC (stereo unspecified) | 10.3% | 17.7% | -5.6% | 2.2% | 6.4% | -0.6%
Cc1ccc2c(c1)sc(-c1ccc(N(C)C)cc1)[n+]2C | -27.6% | ? | 0.0184µM* | 0.0366µM* | -31.6% | ?
CCOC(=O)c1cc(C)n(CC2CCC(C(=O)Nc3ccc(C(C)=O)cc3)CC2)c1C (stereo unspecified) | / | ? | 10.3µM* | 11.6µM* | -14.3% | /
CCN(CC)c1ncnc2c1[nH]c1ccccc12 | -18.8% | -4.1% | 23.1µM* | 18.4µM* | -20.8% | -16.0%
CC(=O)Cc1nsc(NC(=O)c2cn(-c3ccccc3)nc2-c2ccc(Br)cc2)n1 | 2.5% | 3.9% | 16.3% | -18.4% | 4.5% | -4.4%
COc1ccc(NC(C)=O)cc1CNC(=O)CN1CCOCC1 | 6.5% | -2.8% | 0.5% | 4.3% | 1.1% | 8.8%
SMILES | HT1080-NT tox | TGFb inhibitor | TDP1 cell noCPT | TDP1 cell CPT | HepG2 viability | HT1080 IDH1KD tx
COc1ccc(-c2ccc(C(=O)Nc3cccc(F)c3)c3occc23)c(C)c1 | ? | -2.8% | ? | ? | -17.3% | ?
COc1ccc2cc(C#N)c(N3CCN(Cc4nnnn4CCC(C)C)CC3)nc2c1 | 6.2% | -7.0% | 18.4µM* | 20.6µM* | -54.3% | -10.4%
CCCCCCCCNc1ccc(/C=C/c2ccnc3ccccc23)cc1 | / | 25.0% | ? | ? | -10.0% | /
Cc1ccc2nc(N3CCN(Cc4nnnn4Cc4ccccc4)CC3)c(C#N)cc2c1 | -2.7% | -5.7% | ? | ? | -9.5% | -18.5%
O=C1C=C(NCc2ccc3c(c2)OCO3)CC(c2ccccc2)C1 (stereo unspecified) | -18.2% | -1.6% | 18.4µM* | ? | -23.4% | ?
O=C(O)COc1ccc(/C=N/NC(=O)C2CCCN2S(=O)(=O)c2ccc(Cl)cc2)cc1 (stereo unspecified) | 8.9% | -7.0% | -10.1% | -14.4% | 1.5% | 6.1%
c1ccc(-c2ccccc2OCCCCn2ccnc2)cc1 | -4.4% | 0.0% | 25.9µM* | 23.1µM* | -32.5% | 0.3%
C(=N\Nc1nc2ccccc2[nH]1)/c1ccncc1 | 18.4% | 7.0% | -26.9% | 2.3% | -5.2% | 15.7%
CCOC(=O)c1c(NC(C)=O)c2c3c(sc2n1Cc1nc(-c2cccc(C)c2)oc1C)CCCC3 | / | / | ? | 3.66µM* | 3.3% | /
O=C(CCc1nnc2n(Cc3ccc(F)cc3)c(=O)c3ccccc3n12)N1CCN(c2ccccn2)CC1 | 13.7% | -1.0% | 20.6µM* | ? | 16.0% | 14.4%
COc1ccc(-c2csc(NCCc3nc4cc(Cl)c(N5CCCCC5)cc4n3CCOCCO)n2)cc1 | 0.0% | ? | 9.2µM* | 23.1µM* | -12.3% | 0.6%
COC(=O)[C@@]12CCCCN1[C@H](c1ccc(-c3cccc(Cl)c3)c(OC)c1)[C@H]1C(=O)N(C)C(=O)[C@H]12 | 2.8% | 16.6% | ? | 18.4µM* | -21.2% | 5.5%
CC(C)C(NC(=O)c1ccccc1)C(=O)OCC(=O)N1CCN(c2ccccc2)CC1 (stereo unspecified) | -1.6% | 0.8% | ? | 7.3% | 7.9% | 3.9%
COc1cc(NC(=O)NC(C)c2c(-n3cccc3)sc3c2CCN(C)C3)cc(OC)c1 (stereo unspecified) | / | ? | 23.1µM* | 23.1µM* | -26.9% | /
COc1cccc(NC(=O)CN(C)C(=O)c2cccc(S(=O)(=O)N3CCN(c4ccccc4)CC3)c2)c1 | 0.1% | ? | -59.0% | ? | -16.1% | -6.8%
